Reference: PubChem BioAssay
Results with a measured potency or affinity are listed apart. Results filed as inconclusive are left out. The source made the active and inactive calls. How the calls were made is not given here.

assay: non-specific cell cytotoxicity, dose response, cytotoxicity control for PAX8 inhibitor project, plate reader, dry powder samples (AID 743021); conditions: cell line, non-specific cytotoxicity counter-screen; series mostly up to 35 µM; activity change, negative = cytotoxicity: at the top concentration

Compound	activity change, negative = cytotoxicity
O=C(CCc1ccc(S(=O)(=O)NCc2ccccc2)cc1)NCc1cccnc1	38.7% (inactive)
CCOc1ccc(C(=O)C(CN2CCOCC2)c2ccccc2)cc1 (stereo not given)	28.2% (inactive)
O=C(Nc1cc(S(=O)(=O)N2CCCCC2)ccc1Cl)c1ccccc1NS(=O)(=O)c1ccc(F)cc1	13.7% (inactive)
Cn1nnnc1Sc1ncnc2scc(-c3ccc[nH]3)c12	34% (inactive)
Cn1c(=O)c([N+](=O)[O-])c(Cl)c2ccccc21	44.5% (inactive)
CN1CCN(c2ccc(S(=O)(=O)N3CCCCC3)cc2NC(=O)/C=C/c2ccc(Cl)c([N+](=O)[O-])c2)CC1	-3.06% (inactive)
CCCCCCCn1c2c(c(=N)c3c1CCC3)CCCC2	30.5% (inactive)
Oc1ccc(C[C@H]2CN([C@@H](Cc3ccc(O)cc3)CN3CCC[C@@H]3CN3C(=S)NC[C@@H]3Cc3ccccc3)C(=S)N2CC2CCCCCC2)cc1	0.957% (inactive)
CNC(=O)c1cc(Oc2ccc(NC(=O)Nc3ccc(Cl)c(C(F)(F)F)c3)cc2)ccn1	15.6% (inactive)
Cc1ccc(S(=O)(=O)N(C)C[C@H]2Oc3c(NC(=O)Nc4cccc5ccccc45)cccc3C(=O)N([C@@H](C)CO)C[C@@H]2C)cc1	48.2% (inactive)
Oc1[nH]c2ccc(Br)cc2c1N=NC(=S)N1CCOCC1	-2.94% (inactive)
CSc1nc(-c2ccccc2)nc(C(Cl)Cl)n1	4.75% (inactive)
CCCCn1c(=O)[nH]c(=O)c2c1nc(Cn1ncc(Cl)c(Cl)c1=O)n2CCC	34% (inactive)
CC(=O)c1sc(NC(=O)CCS(=O)(=O)c2ccc(Cl)cc2)nc1C	24.3% (inactive)
CC(=O)Nc1ccc(NC(=O)c2nc(S(=O)(=O)Cc3ccccc3)ncc2Cl)cc1	-96.3% (inactive)
